# The campaign covered roughly 310,000 compounds. About 3,300 (1.1%) were called active. The sample holds actives, similar compounds and a random draw of the others, so the mix is not that of the screen.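 The calls were made as follows: active = B-score under library mean minus 3 SD, initial fluorescence not abnormally high, positive integrated signal ratio; inactive = the rest.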
# Target: Short transient receptor potential channel 6 (Mus musculus) (UniProt Q61143)
# Test: mouse TRPC6 channel inhibitors, primary screen, cell-based, HEK293, membrane potential dye (AID 2553);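 as to B-score: B-score derived from integrated fluorescence ratio over the kinetic read; more negative B-score means stronger inhibition of depolarization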
# Settings: ACh-evoked depolarization, at 10 µM; active compounds read low
# Sequence of Short transient receptor potential channel 6 (Mus musculus) (Q61143 whole entry, looked up): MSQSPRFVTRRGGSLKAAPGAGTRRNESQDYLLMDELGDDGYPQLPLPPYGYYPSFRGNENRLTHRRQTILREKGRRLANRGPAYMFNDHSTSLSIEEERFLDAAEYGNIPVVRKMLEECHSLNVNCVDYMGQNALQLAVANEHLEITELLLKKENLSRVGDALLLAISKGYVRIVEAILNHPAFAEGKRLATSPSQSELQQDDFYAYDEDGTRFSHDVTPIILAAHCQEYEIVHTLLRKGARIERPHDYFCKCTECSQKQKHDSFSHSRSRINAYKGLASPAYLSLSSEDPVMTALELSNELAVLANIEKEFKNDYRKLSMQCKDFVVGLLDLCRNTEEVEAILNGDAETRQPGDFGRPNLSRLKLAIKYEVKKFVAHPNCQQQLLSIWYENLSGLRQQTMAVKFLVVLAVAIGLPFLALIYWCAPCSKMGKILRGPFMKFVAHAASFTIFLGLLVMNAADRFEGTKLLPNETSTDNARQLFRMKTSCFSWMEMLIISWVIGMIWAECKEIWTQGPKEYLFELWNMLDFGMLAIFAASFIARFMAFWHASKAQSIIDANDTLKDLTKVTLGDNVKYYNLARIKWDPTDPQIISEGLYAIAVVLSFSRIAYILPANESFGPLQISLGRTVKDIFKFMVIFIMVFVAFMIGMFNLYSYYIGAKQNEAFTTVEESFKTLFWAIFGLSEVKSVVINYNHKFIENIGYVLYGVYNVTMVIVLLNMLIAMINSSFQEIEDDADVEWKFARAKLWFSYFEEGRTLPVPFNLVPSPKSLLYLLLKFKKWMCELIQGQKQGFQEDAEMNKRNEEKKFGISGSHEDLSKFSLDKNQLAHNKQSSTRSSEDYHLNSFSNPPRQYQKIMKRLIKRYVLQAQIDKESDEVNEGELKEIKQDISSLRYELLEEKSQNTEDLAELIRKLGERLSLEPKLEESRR
row,SMILES,B-score
1,Nc1c(N(CCO)C(=O)C2CCCCC2)c(=O)[nH]c(=O)n1Cc1ccccc1,inactive
2,Cc1ccc(Oc2nc(-c3ccccn3)nc3ccccc23)cc1,inactive
3,Cc1ccc(-c2nc(CSCC(=O)NC3CCN(Cc4ccccc4)CC3)c(C)o2)cc1,inactive
4,CC(Nc1nc(N2CCN(CCO)CC2)nc2ccccc12)c1ccccc1 (centres undefined),inactive
5,CCOC(=O)c1sc2nc(CSc3ccccc3)[nH]c(=O)c2c1C,inactive
6,CCOc1cccc(/C(O)=C2/C(=O)C(=O)N(CCOC)C2c2ccncc2)c1 (centres undefined),inactive
7,COc1ccc2c(c1)C=CC1(O2)N(CCO)c2ccccc2C1(C)C (centres undefined),inactive
8,CCOC(=O)c1sc2nc(CSCC(=O)OCc3ccc(C(=O)OC)o3)[nH]c(=O)c2c1C,-12.7 (active)
9,Cc1ccc2[nH]cc(CCNC(=O)C3CCCCC3)c2c1,inactive
10,Cc1cc(C)c2nc(-c3ccco3)cc(C(=O)O)c2c1,inactive
11,COC(=O)c1ccccc1NC(=O)C1CCN(S(=O)(=O)c2cc(OC)ccc2OC)CC1,-5.1 (active)
12,Cc1nnc(SCC(=O)NCCOc2ccc(Cl)cc2)n1-c1ccccc1,inactive
13,Cc1ccc2c(c1)C1CN(C)CCC1N2C(=S)Nc1ccc(Cl)cc1Cl (centres undefined),-5.46 (active)
14,CCCC(C)C(=O)NCc1ccncc1 (centres undefined),inactive
15,c1ccc(-c2cnc(CN3CCN(c4ccccc4)CC3)o2)cc1,inactive
16,N#C/C(C(=S)Nc1ccccc1)=C1/NN=C(N2CCOCC2)N1c1ccccc1,inactive
17,O=S(=O)(Nc1nccs1)c1ccc2c(c1)OCCO2,inactive
18,CN1CCN(C(=O)c2ccc(NS(=O)(=O)c3ccccc3)cc2)CC1,inactive
19,CCOC(=O)N1CCC(NC(=O)CN2C(=O)COc3ccc(C(C)(C)C)cc32)CC1,-7.85 (active)
20,CC(C)c1ccc(NC(=O)Cn2ncc3ccccc32)cc1,-5.5 (active)
21,COCc1ccc(C(=O)N2CCc3c([nH]c4ccccc34)C2c2ccccn2)s1 (centres undefined),inactive
22,CC(=O)Nc1ccc(S(=O)(=O)NC2(C(F)(F)F)C(=O)NC(C)=C2C#N)cc1 (centres undefined),inactive
23,COc1ccc(OC)c(CNC(=O)Cn2nc(C)c3c(C)n(-c4ccc(C)cc4)nc3c2=O)c1,inactive

row,SMILES,B-score
1,CC(C)C(c1nnnn1CCc1ccccc1)N1CCN(C(=O)c2ccco2)CC1 (centres undefined),-6.03 (active)
2,COc1ccc(/C=C/C(=O)OCC(=O)NCc2cccs2)cc1OC,inactive
3,O=C(NN1C(=O)C2C3C=CC(C3)C2C1=O)c1ccco1 (centres undefined),inactive
4,CCOc1ccc(/C(O)=C2/C(=O)C(=O)N(Cc3cccnc3)C2c2ccc(N(C)C)cc2)c(C)c1 (centres undefined),-6.27 (active)
5,C=CCNC(=O)c1ccccc1NC(=O)c1ccc(Cl)c(S(=O)(=O)Nc2cccc(C)c2C)c1,inactive
6,CN1CCN(C(=O)N2c3ccccc3CCc3ccccc32)CC1,-6.16 (active)
7,CN(C)c1ccc(C2Nc3ccccc3C(=O)N2NS(=O)(=O)c2ccccc2)cc1 (centres undefined),inactive
8,Cc1cc2c(cc1S(=O)(=O)CCC(=O)NCc1ccccc1)OCC(=O)N2,inactive
9,Cc1ccc(S(=O)(=O)N(c2cccc(C)c2)C2CCS(=O)(=O)C2)cc1 (centres undefined),inactive
10,COc1ccc(/C=C/CN2CCCC(C(=O)c3cc(F)ccc3F)C2)cc1 (centres undefined),inactive
11,COc1ccccc1CN1CCN(C(c2ccccc2)c2ccccc2)CC1,inactive
12,CCOc1ccc(N2CC(C(=O)NCc3ccccn3)CC2=O)cc1 (centres undefined),inactive
13,Cn1c(/C(C#N)=C2/CCCCCN2)nc2ccccc21,-6.04 (active)
14,Nc1nc(NCCCN2CCOCC2)nc(Nc2ccccc2)c1[N+](=O)[O-],inactive
15,Cc1cc(OCCCC(=O)NCCN2C(=O)S/C(=C\c3cccnc3)C2=O)ccc1Cl,inactive
16,CC(C)c1ccc(OCC(O)CN2CCN(c3ccccn3)CC2)cc1 (centres undefined),inactive
17,N=c1n(CCc2ccccc2)c2ccccc2n1Cc1ccccc1F,-5.3 (active)
18,O=C(CCCN1C(=O)c2cccc3cccc(c23)C1=O)N1CCN(Cc2ccc3c(c2)OCO3)CC1,-6.03 (active)
19,CN(CC(=O)Nc1ccc(N2CCOCC2)cc1)CC(=O)Nc1ccccc1[N+](=O)[O-],inactive
20,Fc1ccccc1Cn1cnc(NC(=S)NCCc2ccccc2)n1,inactive
21,COc1ccc(CNC(=O)C(=O)NCC2OCCN2C(=O)c2ccc(OC)cc2)cc1 (centres undefined),inactive
22,COc1ccc(C(=O)C2CCCN(Cc3ccc4nonc4c3)C2)c(C)c1 (centres undefined),inactive
23,COc1ccc(NC(=O)CN2C(=O)C(c3ccccc3)=NC23CCCCCC3)cc1OC,inactive

row,SMILES,B-score
1,Cc1nc(SCc2ccc(F)cc2)c([N+](=O)[O-])[nH]1,inactive
2,C=CC1=C(C(=O)O)N2C(=O)[C@@H](NC(=O)/C(=N/OCC(=O)O)c3csc(N)n3)[C@H]2SC1,inactive
3,O=C(Cn1cc(-c2nnnn2-c2ccc(Cl)cc2)c(=O)c2ccccc21)c1ccccc1,inactive
4,O=S(=O)(c1ccc(Cl)s1)N1CCC2(CC1)OCCO2,inactive
5,COCCNc1ccc(-c2n[nH]c(=O)c3ccccc23)cc1[N+](=O)[O-],inactive
6,C=C(C)c1cccc(C(C)(C)NC(=O)NCCN(CC)CC)c1,-8.39 (active)
7,O=C(O)c1ccccc1C(=O)Nc1ccccc1[N+](=O)[O-],inactive
8,Oc1c(Cl)cc(Cl)c(Cl)c1Cc1c(O)c(Cl)cc(Cl)c1Cl,-7.71 (active)
9,Cc1nnc(C)n1/N=C/c1ccc(C(C)C)cc1,inactive
10,CCCCNc1nc2ccccc2nc1NS(=O)(=O)c1cccs1,inactive
11,CC(=O)c1ccc(N2CCN(C(=O)C3CCN(S(=O)(=O)c4ccc5c(c4)CC(C)N5C(=O)C4CC4)CC3)CC2)cc1 (centres undefined),inactive
12,Cn1cnnc1Sc1ccc(CN2CCN(C3CCCC3)C(CCO)C2)o1 (centres undefined),inactive
13,CC1CCCN(CC(=O)Nc2cc(Cl)ccc2Oc2ccccc2)C1 (centres undefined),inactive
14,O=C1CN(C(=O)c2ccccc2F)C(c2ccc(F)cc2)c2cc(F)ccc2N1 (centres undefined),-5.3 (active)
15,Cc1ccc(C(C(=O)NCC2CCCO2)N(C(=O)c2snc(C(N)=O)c2N)c2ccc(C(C)C)cc2)o1 (centres undefined),inactive
16,Cc1cc(=O)cc(C)n1-c1ccc(Cl)c(Cl)c1,inactive
17,CCOc1ccccc1-c1cc(C(=O)N/N=C(\C)c2cccnc2)c2ccccc2n1,inactive
18,Cc1nc(C(=O)NCc2ccccc2)sc1C1(C)CC(c2cccnc2)=NO1 (centres undefined),-5.44 (active)
19,CCNC(=O)Nc1ccc(S(=O)(=O)Nc2cnc(C)nc2C)cc1,inactive
20,COC(=O)[C@@H]1C[C@H]2CC[C@H](O)C[C@H]2N1Cc1ccc(N2CCN(C)CC2)cc1,inactive
21,CN1CCN(c2ccc([N+](=O)[O-])c(Sc3nc4ccccc4[nH]3)c2)CC1,-5.53 (active)
22,CN=C1C=C/C(=N/N=c2\ccn(O)cc2C)C=C1C,inactive
23,CC1CC(C)CN(CC(=O)N2c3ccccc3CCc3ccccc32)C1 (centres undefined),inactive

# From PubChem BioAssay AID2553 (Johns Hopkins Ion Channel Center, 2010)
